# Assay outcomes as filed in PubChem BioAssay.
# TGFb inhibitor: inhibitors of TGF-b signaling; HepG2 CAGA-GFP TGF-b/SMAD3 reporter, GFP fluorescence, 18 h; TGF-beta stimulated, 500 pg/mL final; Potency, µM (titrated, usually from 46.1 µM), for the others: top-dose activity, negative = inhibition, most hits filed as inhibitors; 1.2% of 410,000 active; AID 588855; also: % is scaled to controls: 0 for no effect and ±100 for the full control effect; nearly all actives have a fitted effect of over 65% in size
#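 Inhibition of TGF-beta-driven CAGA-GFP reporter expression in HEPG2 cells is measured by cellular GFP fluorescence after 18 h stimulation with 500 pg/mL recombinant TGF-beta in 1% FBS medium at 37 degrees C.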
# HT1080 IDH1KD tx: HT-1080 IDH1 knockdown cell toxicity (counter line) | HT-1080 IDH1 knockdown viability, ATP luminescence, 48 h | Potency, µM (top dose mostly 46.1 µM), without a hit: at the highest dose activity, negative = toxicity, actives largely listed as cytotoxic | 2% of 360,000 active;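 also: 0% = DMSO wells and -100% = cell-free medium wells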
#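 Knockdown cells (IDH1KD HT-1080) received compounds 2 h after plating at 750 cells/well and were kept 48 h at 37 °C in 5% FBS RPMI. A CellTiter-Glo luminescence read gave % activity for curve fitting.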
# HT1080-NT tox: kills 2HG-producing HT-1080-NT fibrosarcoma cells. HT-1080-NT fibrosarcoma viability, CellTiter-Glo ATP luminescence, 48 h. 1.6% of 360,000 active. Potency, µM (titrated, usually from 46.1 µM), for the others: top-dose activity, negative = less viability, hits mostly cytotoxic;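 also: NT is the 2HG producing partner of a matched IDH1 knockdown line; 0% = DMSO-treated cells and -100% = media-only wells without cells; nearly all actives have a fitted effect of over 55% in size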
#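 Viability by CellTiter-Glo luminescence after 48 h compound exposure at 37C of HT-1080-NT cells (750/well, RPMI, 5% FBS). % activity scaled between DMSO wells and medium-only wells, then curve-fitted and categorized by curve class.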
# HepG2 tox: HepG2 cytotoxicity, counter-screen for TGF-b inhibitors. HepG2 CAGA-GFP viability, ATP luminescence, 18 h. Potency, µM (top dose mostly 46.1 µM), without a hit: at the top dose activity change, negative = cytotoxicity, most hits filed as cytotoxic. 0.76% of 410,000 active. AID 588856
#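 CellTiter-Glo luminescence gave cytotoxicity after 18 hours at 37 degrees C. The cells were HepG2 CAGA-GFP in 1% FBS DMEM, stimulated with 500 pg/mL TGF-beta after compound addition. %Activity was normalised to no-cell wells (complete cell-killing) and DMSO (no toxicity), and curves were fitted and classified.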
# KB-V1 cytotox: KB-V1 MDR subline cytotoxicity; AID 1347076; KB-V1 MDR cells viability, CellTiter-Glo, 72 h; Potency, µM (highest dose often 46.1 µM), most hits filed as cytotoxic; 3.4% of 400,000 active; also: % is scaled to controls: 0 for no effect and ±100 for the full control effect; nearly all actives have a fitted effect of over 60% in size
#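 Luminescent ATP read-out (CellTiter-Glo, 10 min) measures survival of drug-selected KB-V1 MDR cells after 72 h, 37 degrees C compound exposure. Medium: phenol-red-free DMEM, 10% FBS. Values from fitted concentration-response curves.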
# KB-3-1 cytotox: kills parental KB-3-1 adenocarcinoma cells; KB-3-1 viability, CellTiter-Glo ATP luminescence, 72 h; Potency, µM (top dose mostly 46.1 µM), usual class: cytotoxic; 1.4% of 400,000 active; also: % is scaled to controls: 0 for no effect and ±100 for the full control effect; nearly all actives have a fitted effect of over 60% in size
#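 Parental KB-3-1 adenocarcinoma cells in phenol-red-free DMEM with 10% FBS were pin-treated with compounds at several concentrations, incubated 72 h at 37 °C, and viability read by CellTiter-Glo luminescence; concentration-effect curves were fitted after normalization.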
# Starred values were filed as active, the others as inactive; i = inactive; ? = inconclusive; nt = no result given; [ ] = dose if it differs, or a comment. The list is not random: actives were taken first. Their share in the collection is about 6.6%. Calls follow the shape of the dose curve; as a rule, active = well fitted curve in the direction sought with a large enough effect; inconclusive = small, poorly fitted or top-dose-only effect, or another doubt; inactive = no such curve, though single readings can be large; an effect the other way counts as inactive or inconclusive. Potency is read from the fitted curve at half-maximal effect.
SMILES,TGFb inhibitor,HT1080 IDH1KD tx,HT1080-NT tox,HepG2 tox,KB-V1 cytotox,KB-3-1 cytotox
Cc1ccc(C(=O)c2cn(CC(=O)NCc3ccccc3Cl)c3nc(C)ccc3c2=O)cc1,-1.4%,nt,nt,-0.1%,nt,nt
COc1ccc(/C=C/C(=O)NC(=S)NNC(=O)Cc2cccs2)cc1,?,16.4µM*,14.6µM*,-6.7%,?,?
Cc1cccc(Nc2nc(N)c([N+](=O)[O-])c(NCc3ccccc3)n2)c1,?,16.4µM*,?,22.4µM*,18.4µM*,i
Nc1cc(N2CCOCC2)c(Cl)cc1[N+](=O)[O-],4.9%,16.4µM*,?,4.4%,6.51µM*,i
O=c1c2ccc(Cl)cc2[nH]c(=S)n1Cc1cccnc1,-2.8%,-0.7%,-6.6%,-26.0%,18.4µM*,i
COc1ccccc1N1CCN(C(=O)c2cc3c(=O)n(Cc4ccco4)ccc3nc2C)CC1,-29.9%,nt,nt,-21.5%,nt,nt
COc1ccc(OCc2ccc(-c3nc(C#N)c(N4CCC(C(N)=O)CC4)o3)o2)cc1,1.9%,nt,nt,-24.9%,i,i
Cc1sc(-n2c(C)cc(/C=C3\SC(=S)NC3=O)c2C)c(C#N)c1C,?,11.2µM*,12.6µM*,-71.8%,i,?
CCC(C)Sc1ccc(-c2nc3ccc(C)cn3c2NCc2ccccc2)cc1OC (stereo not given),?,?,?,-53.9%,?,i
O=[N+]([O-])c1ccc(/C=N/Nc2ccnc3cc(Cl)ccc23)o1,?,?,?,20µM*,i,i
N#Cc1cc2c(=O)n3ccccc3nc2n(-c2nnc(SCc3ccccc3Cl)s2)c1=O,0.7%,nt,nt,-0.2%,i,i
CCCCSCCCNC(=O)CN1C(=O)COc2ccc(S(=O)(=O)N3CCCC3)cc21,?,nt,nt,0.0%,i,i
O=C(NCc1ccncc1)C(=O)NCC(c1ccco1)N1CCN(c2ccccc2F)CC1 (stereo not given),-14.2%,-5.8%,0.0%,1.1%,2.31µM*,i
COc1ccc(C2=NN(C(=O)CSc3nc4ccccc4s3)C(c3ccc(OC)cc3)C2)cc1 (stereo not given),-1.8%,2.9%,4.1%,1.3%,?,i
O=C(CN1C2=NCCN2c2ccccc21)C12CC3CC(CC(C3)C1)C2,55.9%,-0.9%[9.24 µM],20.6µM*,-7.5%,?,?
Cc1ccc(Cl)cc1N(C)C(=O)c1sc2nc3n(c(=O)c2c1C)CCCC3,3.0%,nt,nt,-16.6%,i,i
COc1ccc(-n2c(COc3ccc(Cl)cc3)nnc2SCc2ccc(C#N)cc2)cc1,?,?,?,-30.4%,?,i
COc1ccc(CN2CCN(CC(O)Cn3c4ccccc4c4ccccc43)CC2)cc1 (stereo not given),?,?,18.4µM*,-108.0%,6.51µM*,?
COC(=O)C1=CN(Cc2cccs2)C=C(C(=O)OC)C1c1cccc(Cl)c1,?,-23.3%,-7.6%,10µM*,?,i
COc1ccc(N2CCN(S(=O)(=O)CCNC(=O)Cc3ccc(Cl)cc3)CC2)cc1,6.9%,nt,nt,-0.4%,nt,nt
COc1ccccc1-c1cn[nH]c1-c1ccc(OCc2ccccc2F)cc1O,?,?,?,22.4µM*,i,i
CCOc1ccccc1NS(=O)(=O)c1ccc2c(c1)CC(C)N2C(=O)C1CC1 (stereo not given),?,nt,nt,-26.3%,?,i
c1csc(CNc2ncnc3sccc23)c1,-19.6%,25.9µM*,-8.8%,0.8%,i,i
COc1cccc(/C=N/Nc2nc(Nc3ccccc3)nc(-n3nc(C)cc3C)n2)c1O,1.58µM*,7.31µM*,6.51µM*,-43.5%,?,5.17µM*
Cc1ccc(NC(=O)CN2C(=O)CC(c3ccc(C)c(C)c3)=Nc3ccccc32)cc1,-16.8%,nt,nt,-12.3%,i,i
SMILES,TGFb inhibitor,HT1080 IDH1KD tx,HT1080-NT tox,HepG2 tox,KB-V1 cytotox,KB-3-1 cytotox
CN1CCN(C(=O)/C(=C/c2ccccc2)c2ccccc2)CC1,-18.9%,-1.2%,-9.9%,-35.7%,i,?
CCCCCCSc1cc(-c2nc3ccc(C)cn3c2NCCCC)ccc1OC,?,-6.5%,-7.6%,-56.9%,?,i
Cc1cc(Br)c(NC(=O)CN2C(=O)NC3(CCOc4ccccc43)C2=O)c(Br)c1 (stereo not given),-26.5%,-10.0%,-4.3%,-50.4%,i,i
Cc1oc2ncn(CC(C)C)c(=O)c2c1C(=O)Nc1cccc(C(F)(F)F)c1,4.5%,nt,nt,-0.8%,i,i
Cc1ccccc1Nc1c(-c2cccnc2)nc2ccc(Cl)cn12,-7.0%,nt,nt,-32.3%,i,i
O=C(NCc1ccc(Cl)cc1)c1ccc(OCC2CCCO2)cc1 (stereo not given),?,12.1%,15.5%,0.3%,16.4µM*,i
CCCCC(=O)N1CCCC(c2nc(-c3cccc(OC)c3)no2)C1 (stereo not given),-0.2%,6.9%,-0.1%,-3.5%,i,i
C/C(=N\Nc1ccccn1)c1ccc(S(=O)(=O)NCc2ccco2)cc1,1.9%,-4.9%,-7.6%,-0.9%,?,i
O=C(CSc1nnc(SCc2cccc3ccccc23)s1)c1ccc2c(c1)OCO2,0.0%,11.7%,13.3%,-19.1%,18.4µM*,i
CCc1ccccc1N1CC(c2nnc(NC(=O)c3ccco3)s2)CC1=O (stereo not given),-17.2%,nt,nt,-2.5%,i,i
CCc1nc2ccc(C(=O)N(C)CC(=O)Nc3ccc(F)c(F)c3F)cc2nc1CC,3.3%,?,14.5%,-2.7%,i,i
